{"source": "PubChem BioAssay (Tox21)", "note": "Results filed as inconclusive are left out. Active and inactive are the calls of the source. Calls follow the shape of the dose curve; as a rule, active = well fitted cell-killing curve with a large enough effect in the repeat runs; inconclusive = weak or mixed curves, or effect the other way; inactive = no such curve, though single readings can be large or run the other way. % is scaled to controls: 0 for no effect and ±100 for the full control effect; potency is read from the fitted curve at half-maximal effect.", "data": [{"experiment": "qHTS assay to identify small molecule antagonists of the retinoid-related orphan receptor gamma (ROR-gamma) signaling pathway - cell viability counter screen (AID 1159520); also: nearly all actives have a fitted effect of over 50% in size", "details": "Tet-on RORgamma CHO cells viability, ATP luminescence, 16 h; series mostly up to 92.4 µM; activity, negative = cytotoxicity: at the top concentration", "excerpt": "U.S. Tox21 Program National Center for Advancing Translational Sciences [NCATS] NIH Chemical Genomics Center [NCGC] U.S. Environmental Protection Agency [EPA] National Institutes of Environmental Health Sciences [NIEHS] National Toxicology Program [NTP] U.S. Food and Drug Administration [FDA] Tox21 Assay Overview: Nuclear steroid hormone receptors are involved in many biological processes including inflammatory responses, cell proliferation, and apoptosis. Environmental factors or compounds disrupting these nuclear receptor pathways and gene expression may promote susceptibility to immunotoxicants and autoimmune diseases. One important group of these expression factors are the retinoid-related orphan receptors. To assess compounds that may interfere with the retinoid-related orphan receptor gamma (ROR-gamma) transcription factor, a cell-based luciferase assay was used. The CHO cell-based assay utilizes a TET-inducible ROR expression factor and ROR response element-LUC reporter gene. Reporter gene activity was induced using Doxycycline Hyclate and measured after 16 hr incubation. Tet-on ROR gamma CHO cells were used to screen against the Tox21 10K compound library for cytotoxicity by measuring the viability of the cells based on the quantitation of the ATP.\nTox21 Assay Protocol Summary: Tet-on ROR gamma CHO cells were dispensed at 1,000 cells in 4 uL of culture medium per well into white wall/solid bottom 1536-well plates using a Multidrop Combi (Thermo Scientific, Waltham, MA) dispenser. Following incubation at 37 C and 5% CO2 for 4 hr, 23 nL of compounds dissolved in DMSO, positive controls or DMSO only were transferred by a Pintool station (Kalypsys, San Diego, CA) and after 2 hr incubation at 37 C, one ul of 1 uM (final concentration) of Doxycycline Hyclate was added to all the wells by using a Flying Reagent Dispenser (FRD) (Aurora Discovery, San Diego, CA). After 16 hr incubation at 37 C and 5% CO2, 5 uL of CellTiter-Glo reagent (Promega Corporation, Madison, WI) was added to each assay plate using FRD. After 30 min incubation at room temperature, luminescence was quantified on a ViewLux plate reader (Perkin Elmer, Waltham, MA).", "values": [{"smiles": "CCCCCCC(O)CCCCCCCCCCC(=O)OC", "note": "(stereo not given)", "activity, negative = cytotoxicity": "2.33% (inactive)"}, {"smiles": "CN1CCCN(C(c2ccccc2)c2ccc(Cl)cc2)CC1", "note": "(stereo not given)", "activity, negative = cytotoxicity": "-9.9% [at 42.5 µM] (inactive)"}, {"smiles": "CC1C(C)(C)C2=C(C(=O)CCC2)C1(C)C", "note": "(stereo not given)", "activity, negative = cytotoxicity": "0.0075% (inactive)"}, {"smiles": "Cc1ccc(Cl)cc1N", "activity, negative = cytotoxicity": "-2.65% (inactive)"}, {"smiles": "O=C(O)CN1C(=O)c2cccc3cccc(c23)C1=O", "activity, negative = cytotoxicity": "2.42% [at 42.5 µM] (inactive)"}, {"smiles": "CC(C)(C)CCCCCCOC(=O)c1ccccc1C(=O)OCCCCCCC(C)(C)C", "activity, negative = cytotoxicity": "0.0111% (inactive)"}, {"smiles": "CCCCC(CC)COS(=O)(=O)O", "note": "(stereo not given)", "activity, negative = cytotoxicity": "0.455% (inactive)"}, {"smiles": "CCN(CC)c1ccc(C(=C2C=CC(=[N+](CC)CC)C=C2)c2ccc(S(=O)(=O)O)cc2S(=O)(=O)[O-])cc1", "Potency": "8.63 µM (active)"}, {"smiles": "CC(C)(C)S", "activity, negative = cytotoxicity": "2.63% (inactive)"}, {"smiles": "COc1ccc(/C=C/C(=O)c2ccc(OC)cc2OC)cc1", "activity, negative = cytotoxicity": "-12.7% [at 42.5 µM] (inactive)"}, {"smiles": "CC(C)(C)C1(CCc2ccc(Cl)cc2)CO1", "note": "(stereo not given)", "activity, negative = cytotoxicity": "5.73% (inactive)"}, {"smiles": "CCCCCCCCCCCC(=O)OCC(O)CO", "note": "(stereo not given)", "activity, negative = cytotoxicity": "0.36% (inactive)"}, {"smiles": "COc1ccc(C)cc1", "activity, negative = cytotoxicity": "2.8% (inactive)"}, {"smiles": "CC(C)(C(=O)c1cccnc1)c1cccnc1", "activity, negative = cytotoxicity": "2.27% [at 42.5 µM] (inactive)"}, {"smiles": "CC1CCCC(=O)C1=O", "note": "(stereo not given)", "activity, negative = cytotoxicity": "-4.19% (inactive)"}, {"smiles": "Cc1cc(CCC(=O)OCCOCCOCCOC(=O)CCc2cc(C)c(O)c(C(C)(C)C)c2)cc(C(C)(C)C)c1O", "activity, negative = cytotoxicity": "1.43% (inactive)"}, {"smiles": "O=P(O)(O)Oc1ccccc1", "activity, negative = cytotoxicity": "4.48% (inactive)"}, {"smiles": "CCCCOCCOC(=O)c1cccnc1", "activity, negative = cytotoxicity": "-5.65% [at 42.5 µM] (inactive)"}, {"smiles": "CC(C)(O)CCc1ccccc1", "activity, negative = cytotoxicity": "12% (inactive)"}, {"smiles": "C=C(C)C(=O)OCCC(F)(F)C(F)(F)C(F)(F)C(F)(F)C(F)(F)C(F)(F)F", "activity, negative = cytotoxicity": "8.11% (inactive)"}, {"smiles": "CCCCCc1ccco1", "activity, negative = cytotoxicity": "-14.7% [at 42.5 µM] (inactive)"}, {"smiles": "O=C(O)CCC(=O)c1ccc(-c2ccccc2)cc1", "activity, negative = cytotoxicity": "-0.7% [at 42.5 µM] (inactive)"}, {"smiles": "Cc1ccc(N(CC2=NCCN2)c2cccc(O)c2)cc1", "activity, negative = cytotoxicity": "0.492% [at 42.5 µM] (inactive)"}, {"smiles": "CC(C)C(=O)OCCOc1ccccc1", "activity, negative = cytotoxicity": "-0.754% (inactive)"}, {"smiles": "OCC(CO)n1cnc(-c2ccc(F)cc2)c1-c1ccnc(Oc2ccccc2)n1", "activity, negative = cytotoxicity": "0.258% (inactive)"}, {"smiles": "O=c1[nH]c2cc(C(F)(F)F)c(N3CCOCC3)cc2n(CP(=O)(O)O)c1=O", "activity, negative = cytotoxicity": "3.71% [at 42.5 µM] (inactive)"}, {"smiles": "O=C(O)CNC(=O)c1ccccc1I", "activity, negative = cytotoxicity": "8.01% [at 42.5 µM] (inactive)"}, {"smiles": "CC(=O)C(C)=O", "activity, negative = cytotoxicity": "3.64% (inactive)"}, {"smiles": "CCN(CC)CCOC(=O)C(c1ccccc1)c1ccccc1", "activity, negative = cytotoxicity": "-3.24% [at 42.5 µM] (inactive)"}, {"smiles": "CC(O)Cn1cnc2c1c(=O)n(C)c(=O)n2C", "note": "(stereo not given)", "activity, negative = cytotoxicity": "-1.04% [at 42.5 µM] (inactive)"}, {"smiles": "COc1ccc(-n2nc(C(F)F)cc2-c2ccc(S(C)=O)cc2)cc1", "note": "(stereo not given)", "activity, negative = cytotoxicity": "-13.4% (inactive)"}, {"smiles": "CC(=O)OC(C)C[N+](C)(C)C", "note": "(stereo not given)", "activity, negative = cytotoxicity": "-2.3% [at 42.5 µM] (inactive)"}, {"smiles": "CCCCC[C@H](O)/C=C/[C@H]1[C@H](O)CC(=O)[C@@H]1C/C=C\\CCCC(=O)O", "activity, negative = cytotoxicity": "1.75% [at 42.5 µM] (inactive)"}, {"smiles": "COc1cc(C(C)=O)ccc1OCCCN1CCC(c2noc3cc(F)ccc23)CC1", "activity, negative = cytotoxicity": "-9.34% [at 42.5 µM] (inactive)"}, {"smiles": "Cc1cn([C@H]2C[C@H](F)[C@@H](CO)O2)c(=O)[nH]c1=O", "activity, negative = cytotoxicity": "1.88% [at 42.5 µM] (inactive)"}, {"smiles": "NC(=O)c1ccccc1[N+](=O)[O-]", "activity, negative = cytotoxicity": "-0.476% (inactive)"}, {"smiles": "COc1cc(OC)c2ccc(=O)oc2c1", "activity, negative = cytotoxicity": "-6.45% (inactive)"}, {"smiles": "CC(C)CC(O)CC(C)C", "activity, negative = cytotoxicity": "3.45% (inactive)"}, {"smiles": "CCCOC(=O)c1c(Cl)c(Cl)c(Cl)c(Cl)c1C(=O)OCCC", "activity, negative = cytotoxicity": "-6.62% (inactive)"}, {"smiles": "CC(=O)c1ccc[nH]1", "activity, negative = cytotoxicity": "0.303% (inactive)"}]}]}
